Assay results as given in ChEMBL document CHEMBL3988442, “University of Dundee, Small-Polar-MMV Screening Library” (2021).

Target: T1, Arginase-2, mitochondrial (Homo sapiens) (UniProt P78540)
T1 sequence (whole entry): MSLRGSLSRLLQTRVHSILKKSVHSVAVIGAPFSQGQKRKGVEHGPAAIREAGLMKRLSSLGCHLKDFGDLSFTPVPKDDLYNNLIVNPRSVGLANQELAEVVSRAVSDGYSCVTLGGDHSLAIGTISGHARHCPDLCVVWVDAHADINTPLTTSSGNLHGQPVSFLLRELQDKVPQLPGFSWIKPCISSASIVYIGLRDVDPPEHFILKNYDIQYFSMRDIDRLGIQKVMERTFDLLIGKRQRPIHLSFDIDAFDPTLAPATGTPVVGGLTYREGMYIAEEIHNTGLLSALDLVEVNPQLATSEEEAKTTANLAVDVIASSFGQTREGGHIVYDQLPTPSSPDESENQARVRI
Assay: in vitro enzyme assay to detect the production of urea directly proportional to the activity of Arginase II
Format: functional
Parameters: scale not given: in the data most compounds retested in dose-response had high values
Details: 30 µM

Going from `CC(C)[C@H](NC(=O)Cn1nc2c(cc1=O)CCCC2)C(=O)O` to `CC(C)CS(=O)(=O)CC(=O)N1CCCC1c1noc(C2CC2)n1` (stereo not given), the Percent Effect falls from 13.5% to 5.95%.

Compared with `COc1ccc(C(=O)N2C[C@@H](C(=O)O)[C@H](c3cccc(F)c3)C2)c(O)c1`, `Cc1ccc([C@@H]2CN(S(=O)(=O)Cc3ccccc3)C[C@H]2N(C)C)cc1` is lower in Percent Effect: 7.03% for the first, 1.62% for the second.

Going from `CCCc1n[nH]cc1C(=O)NCC1COc2cc(OC)ccc2C1` (stereo not given) to `COc1ccc2c(c1)OCC(CNC(=O)c1cnc(NC(C)C)nc1)C2` (stereo not given), the Percent Effect falls from 8.11% to 2.7%.

First: CN(Cc1ccco1)[C@@H]1CN(Cc2cnn(C)c2)[C@@H]2CCCO[C@H]12
Second: CCCS(=O)(=O)N1C[C@H](N(C)Cc2ccco2)[C@@H]2OCCC[C@@H]21
The Percent Effect of the first is lower: 2.7% for the first, 11.3% for the second.

First: NC(=O)CCCNC(=O)c1cc(Br)c2c(c1)OCCO2
Second: CCCNC(=O)c1cc(Br)c2c(c1)OCCO2
The Percent Effect of the first is lower: 3.78% for the first, 5.95% for the second.

Compared with `COc1cc(C2SC(C)=Nc3c2c(=O)[nH]n3C2CCCC2)ccc1O` (stereo not given), `COC(=O)c1ccc(C2SC(C)=Nc3c2c(=O)[nH]n3C2CCCC2)cc1` (stereo not given) is higher in Percent Effect: 3.78% for the first, 11.3% for the second.

Compared with `FC(F)(F)C1CCc2nnc(CNCc3cccs3)n2C1` (stereo not given), `Cn1cc(CN2C[C@@H]3COC[C@]3(C(=O)NCc3cccs3)C2)cn1` is higher in Percent Effect: 2.7% for the first, 4.87% for the second.

Compared with `COc1ccccc1Oc1ncccc1CNC(=O)[C@@H](N)CCO`, `COc1ccccc1Oc1ncccc1CNC(=O)[C@H](C)O` is higher in Percent Effect: -12.4% for the first, 4.87% for the second.

Compared with `CN(C)c1ncccc1CNC(=O)N(Cc1ccccc1F)C1CC1`, `COc1ccccc1Oc1ncccc1CNC(=O)[C@@H](N)[C@@H](C)O` is lower in Percent Effect: 8.11% for the first, 3.78% for the second.

Going from `Cc1noc(C)c1CN1CCC[C@]2(C[C@@H](Oc3ccccn3)CO2)C1` to `O=C(NCc1ccccn1)[C@]12COC[C@H]1CN(Cc1cccnc1)C2`, the Percent Effect rises from -26.5% to -5.95%.

Compared with `Cc1nn(C)cc1C(=O)N1CCCC(c2nccn2Cc2cscn2)C1` (stereo not given), `Cc1ncsc1C(=O)N1CCCC(c2nccn2Cc2cscn2)C1` (stereo not given) is higher in Percent Effect: -12.4% for the first, 10.3% for the second.

First: OCCN1CCC(c2cncc(-c3cccc(Cl)c3)n2)CC1
Second: Cc1cccc(C(=O)N2CCCC(c3nccn3Cc3cscn3)C2)n1 (stereo not given)
The Percent Effect of the first is lower: -3.78% for the first, 9.19% for the second.

`CNC(=O)[C@H]1C[C@@H]2CN(C(=O)c3ccsc3)C[C@@H]2N1S(C)(=O)=O` and `CNC(=O)[C@H]1C[C@@H]2CN(C(=O)c3ccccn3)C[C@@H]2N1S(C)(=O)=O` are the same in Percent Effect: 8.11% for the first, 8.11% for the second.

Compared with `COc1ccc(C(=O)N(CCC#N)Cc2ccccn2)cc1`, `OC(CN(Cc1ccccc1)Cc1ccon1)c1cccs1` (stereo not given) is higher in Percent Effect: 1.62% for the first, 8.11% for the second.

Compared with `CCCn1c(NCCc2ccccc2)nc2c(C)nn(C)c2c1=O`, `Cc1nn(C)c2c(=O)n(C(C)C)c(NCCc3ccccc3)nc12` is higher in Percent Effect: 1.62% for the first, 8.11% for the second.

Going from `CC(C)c1ncc(CN2CCOC(C(=O)Nc3ccccc3)C2)cn1` (stereo not given) to `Cn1cc(CN2C[C@@H]3COC[C@]3(C(=O)NCCc3ccccc3)C2)cn1`, the Percent Effect rises from 3.78% to 12.4%.

First: CC(=O)N1CCN(C(=O)Cn2ccc3c(Cl)cccc32)CC1
Second: CC1CCN(S(=O)(=O)c2cccn(CC(=O)NC(C)(C)C)c2=O)CC1
The Percent Effect of the first is lower: 2.7% for the first, 8.11% for the second.

Going from `COc1ccc(OCC(O)CN2CCN(c3nccs3)CC2)cc1` (stereo not given) to `Nc1ccc(C(=O)N2CCCC(c3nccn3Cc3cscn3)C2)cn1` (stereo not given), the Percent Effect rises from -8.11% to 5.95%.

First: CCn1c(NCc2cccnc2)nc2c(C)nn(C)c2c1=O
Second: CNC(=O)[C@@H]1C[C@H]2CN(C(=O)c3ccco3)C[C@H]2N1C(C)C
The Percent Effect of the first is lower: 3.78% for the first, 9.19% for the second.

Compared with `CC(=O)NCCNC(=O)c1cc(Br)c2c(c1)OCCO2`, `Cc1nc(NCC2CC2)nc2c1COCC21CCN(C(=O)C(C)(C)C)C1` (stereo not given) is higher in Percent Effect: 4.87% for the first, 8.11% for the second.
